This note sets out measurements from PubChem BioAssay AID2763 (National Center for Advancing Translational Sciences (NCATS), 2010).

Inconclusive results are not listed. The source made the active and inactive calls. The call rests on the fitted dose curve; in most records, active means well fitted inhibition curve with a large enough effect; inconclusive means small, poorly fitted or top-dose-only effect, or effect the other way; inactive means no such curve, though single readings can be large or run the other way.
Potency means the concentration at half of the fitted maximal effect.

The nature of this assay: Concentration response confirmation VP16 counterscreen for inhibitors of ROR gamma transcriptional activity. Further: nearly all actives have a fitted effect of over 70% in size. The note with it: Drosophila S2 Gal4-VP16 UAS-luciferase, luminescence, 20 h; series mostly up to 46.1 µM. From the text:
NIH Molecular Libraries Probe Production Network [MLPCN] NIH Chemical Genomics Center [NCGC] MLPCN Grant: R03 DA026211-01 Assay Provider: Dan Littman, New York University Assay Overview: The retinoic acid-related orphan receptor (ROR) gamma is a transcription factor that has a central role in the differentiation of Th17 cells, a subset of T helper cells that secrete the inflammatory cytokines IL-17, IL-17F, and IL-22. Th17 cells have been implicated in graft versus host disease, autoimmune disease and asthma. ROR gamma is induced in naive T helper cells in the presence of TGF-beta combined with IL-6, IL-21, or IL-23, and thereafter directs the expression of the Th17 lineage cytokines. To identify nonspecific inhibitors, a Drosophila Schneider cell line was stably transfected with two vectors: a gene expressing a fusion of the Gal4 DNA binding domain and the transactivation domain of the viral transcription factor VP16, under the control of the metallothionine promoter and a Photinus luciferase reporter regulated by the Gal4 binding site enhancer, UAS. […] Small molecule inhibitors that inhibit components common to the RORgt and VP16 assays, such as the Gal4 DNA binding domain or the UAS luciferase reporter, will be active in both assays and thus scored as nonspecific.
Assay Protocol Summary: For screening, 600 cells in 4 uL/well were dispensed into white solid 1536-well plates (Grenier) using a solenoid-based dispenser. Following transfer of 23 nL compound or DMSO vehicle by a pin tool, the plates were incubated 1 hr at ambient temperature, and 1 uL/well copper sulfate (700 uM final concentration) was added. The plates were centrifuged 15 s at 1000 RPM and incubated 20 hr at ambient temperature. After addition of 1.5 uL Photinus luciferase detection reagent, the plates were incubated 10 min at ambient temperature and then read by an ViewLux (Perkin Elmer) to detect luminescence.
In general terms: A counterscreen serves to expose hits that act by an unwanted route or on another target.
With `CCCCNS(=O)(=O)c1ccc(OCC(=O)N2CCN(Cc3ccc4c(c3)OCO4)CC2)cc1`, the Potency is 22.3 µM (active).

As for `COc1cc(C(=O)N/N=C/C23CC[C@@H](O)CC2(O)CC[C@@H]2[C@@H]3CCC3(C)C(C4=CC(=O)OC4)CCC23O)ccc1O` (stereo partly drawn), the Potency entry was “inactive”.

`CCCNS(=O)(=O)c1ccc(OCC(=O)N2CCN(Cc3ccc4c(c3)OCO4)CC2)cc1`: the Potency was 25 µM (active).

As to `Cc1cc(S(=O)(=O)NC(C)C)ccc1OCC(=O)N1CCN(Cc2ccc3c(c2)OCO3)CC1`, the Potency was 11.2 µM (active).

Turning to `O=C(Nc1ncc(Cc2ccccc2)s1)C1=NCCN1`, the Potency is 19.9 µM (active).

Turning to `Cn1ncnc2c(=O)n(C)c(=O)nc1-2`, the Potency is 0.445 µM (active).

For `O=C(c1ccco1)c1cn(Cc2ccccc2Cl)c2ccccc12`, the Potency entry was “inactive”.

Take `OC(COCc1ccc(Cl)cc1)CN1CC=C(c2ccccc2)CC1` (stereo not drawn): the Potency entry is “inactive”.
